± gives the standard deviation.
system: MILI (PIWIL2) piRISC loaded with L1MC piRNA (26 nt); assay: pre-steady-state target cleavage rate (min^-1); guide: L1MC piRNA 5'p-UAACUAAAUACUAUGCAAGCUGUAGG; MIWI and MILI are mouse PIWI proteins and EfPiwi is from a freshwater sponge; tags in brackets are library labels; higher = faster piRNA-guided slicing of the target; settings: auxiliary factor: 500 nM mouse GTSF1
How it was run: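 A burst-and-steady-state fit was used to obtain the pre-steady-state cleavage rate. The input data were sequencing reads of uncleaved targets, normalised to depth and to weakly complementary targets, from a […] transcribed, DNA-blocked target RNA library mixed with 1 nM active affinity-purified piRISC holding one synthetic guide, with or without 500 nM GTSF1 partner protein, in HEPES–potassium acetate buffer at 33 °C for 0–8 or 0–960 min. Three trials were pooled and k3 was capped at 0.0001 min^-1.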
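Also: 1 nM active piRISC with 0.1 nM target library at 33 °C single turnover.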

Row | Sequence | pre-steady-state target cleavage rate
1 | UCCUGGUACAGCUUGCAUAGUAUAAUCAAA | 0.0264 ± 0.0091
2 | UCCUGGUACAGCUUGCAAAGUAUUUAGAUA | 0.118 ± 0.021
3 | UCCUGGAUGUGCUUCGAUAGUAUUUAGUAA | 0.0404 ± 0.011
4 | UCCUCCUACAGCUUGCAUACAUUUUAGUUA | 0.00509 ± 0.0039
5 | UCCUGGAUCAGCUACGAUAGUAUUUAGUUA | 0.0475 ± 0.0093
6 | UCCUGGUACAGCUUGCAUAGUAUUGUAGUUA | 0.233 ± 0.055
7 | UCCUCCUACAGCUUGCAAUCUAUUUAGUAA | 0.0401 ± 0.0094
8 | UCCUGGAUGAGCUUGCAAAGUAUUUAGAUA | 0.117 ± 0.022
9 | UCCUGGAUCAGCAAGCAUAGUAUUUACAAA | 0.108 ± 0.023
10 | UCCUGGAUGUCGAAGCGUAGUAUUUAGUUA | 0.00313 ± 0.0025
11 | UCCUGGAUGAGCUUGCAUAGUUUUAAGUUA | 0.0195 ± 0.0084
12 | UCCUGGAUGUGCUUGGAUAGUAUUUAGAUA | 0.00891 ± 0.0052
13 | UCCUGGAUGUCGAUGCAGAGUAUUUAGUUA | 0.00473 ± 0.0028
14 | UCCUGGAUGUCGAUGCAUAGUAUUUAGGUA | 0.0275 ± 0.011
15 | UCCUGGAUCAGCUUGCAUAGUAUUAGUUA | 0.141 ± 0.018
16 | UCCUGGAUCACGAUGCAUAGUAUUUACAAA | 0.0606 ± 0.015
17 | UCCUGGAUGUCCUUGGAUAGUAUUUACUUA | 0.014 ± 0.005
18 | UCCUGGUAGAGCUUGCAUAGUAUUUACUUA | 0.0436 ± 0.012
19 | UCCUGGAUGUCCAUGCAUAGUAUUUAGUAA | 0.0373 ± 0.011

Row | Sequence | pre-steady-state target cleavage rate
20 | UCCUGGAUGAGCUUGCAUAGUCAUUUAGUUA | 0.00477 ± 0.0039
21 | UCCUGGAUGUGCUUGCAUAGUAUUUAGGUA | 0.0373 ± 0.011
22 | UCCUCCUACAGCUUGCAUAGAUAUUAGUAA | 0.015 ± 0.007
23 | UCCUGGAACAGCUUGCAAAGUAUUUACAAA | 0.0328 ± 0.01
24 | UCCUGGAUGAGCUUGCAUUGUAUUUUGUUA | 0.0997 ± 0.015
25 | UCCUGGAUGUGCUUGCAUAGUAUUAAGAUA | 0.00523 ± 0.0046
26 | UCCUGGAUCAGCUUGCAUUCUAUUUAGUUA | 0.0266 ± 0.0066
27 | UCCUGGAACAGCUAGCAUAGAAUUUAGUUA | 0.0486 ± 0.0073
28 | UCCUCCUACAGCUUCGUUAGUAUUUAGUAA | 0.186 ± 0.026
29 | UCCUGGAACAGCUACGAUAGUAUUUAGUAA | 0.142 ± 0.02
30 | UCCUCCUACAGCUUGGUAAGUAUUUAGUAA | 0.155 ± 0.025
31 | UCCUGGAUGUCCUUGCAUUCAAUUUAGUUA | 0.00852 ± 0.0047
32 | UCCUGGAUGUGCUUGCAUAGUUUUUUGUUA | 0.0102 ± 0.0056
33 | UCCUGGAACAGCUUGCAUACUAAUUAGUUA | 0.0355 ± 0.0087
34 | UCCUGGAUGUCGAUGCAUAGUAUUUAUUUA | 0.0578 ± 0.015
35 | UCCUGGAUGUCGAAGCAUAGUAUGUAGUUA | 0.0113 ± 0.0045
36 | UCCUGGAUGAGCUUGCAUUAGUAUUUAGUUA | 0.00494 ± 0.0045
37 | UCCUGGAACAGCUUGCAUAGUUUUUAGUAA | 0.0664 ± 0.015

same assay, conditions: auxiliary factor: none (no GTSF1)

Row | Sequence | pre-steady-state target cleavage rate
38 | UCCUGGAUGUCGAAGCAUGUAUUUAGUUA | < 0.0001
39 | UCCUGGAUGUCGAACGUAAGUUUUAGUUA | < 0.0001
40 | UCCUGGAUGUCGAACGAUUCAAUUUAGUUA | < 0.0001

Source: the supplement of paper PMC10338343
